Screening data as filed in PubChem.
LASV entry inh – blocks Lassa virus binding to or entry into cells; Potency, µM (top dose mostly 37.9 µM), for the others: top-dose activity change, negative = inhibition, usual class: inhibitors; 300,000 compounds, 1.2% hits; AID 540256; Lassa virus pseudotype entry inhibition, cell reporter; calls by dose curve; tested in HEK293 cells; note: potency is the fitted concentration of half-maximal effect; % is set by controls: 0 for no effect and ±100 for the full control effect; nearly all actives have a fitted effect of over 50% in size
FMDV inh – foot and mouth disease virus antiviral activity; FMDV antiviral cell-based qHTS; Potency, µM (titrated, usually from 57.9 µM), without a hit: at the top dose activity change, negative = inhibition, most hits filed as inhibitors; 410,000 compounds, 1.2% hits; calls by dose curve; tested in HEK293T cells; note: read-out not given here; potency is the fitted concentration of half-maximal effect; % is set by controls: 0 for no effect and ±100 for the full control effect; nearly all actives have a fitted effect of over 45% in size
HCMV antiviral – inhibitors of human cytomegalovirus. HFF cells, HCMV-luciferase reporter, 72 h; stronger effect = lower value. activity change, negative = inhibition, % at 57.5 µM. 410,000 compounds, 4.5% hits; in the data active = activity change below about -60%; inconclusive = no clear call, values can overlap the other calls; inactive = above about -39%; note: % is set by controls: 0 for no effect and ±100 for the full control effect
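Compounds were evaluated in HFFs infected with an HCMV luciferase reporter virus (MOI 1 PFU/cell). Luciferase in lysates collected 72 h post infection served as the replication measure.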
MARV entry inh – blocks Marburg virus binding to or entry into cells; Marburg virus pseudotyped entry inhibition, cell reporter; Potency, µM (doses to about 37.8 µM), for inactives: at the top dose activity change, negative = inhibition, most hits filed as inhibitors; 300,000 compounds, 1.8% hits; AID 540276; calls by dose curve; tested in HEK293 cells; note: potency is the fitted concentration of half-maximal effect; % is set by controls: 0 for no effect and ±100 for the full control effect
HCV inh – inhibitors of hepatitis C virus infection; Huh7.5.1 HCVcc-Cre infection, luciferase reporter, 44 h; AID 651820; 340,000 compounds, 3.4% hits; Potency, µM (top dose mostly 41.8 µM), inactives show top-dose activity change, negative = inhibition, actives largely listed as inhibitors; note: potency is the fitted concentration of half-maximal effect; % is set by controls: 0 for no effect and ±100 for the full control effect
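Compounds are dispensed onto cells plated 4 h earlier at 1,000 per well, with HCVcc-Cre virus (about 0.5 moi) added next. Following 44 h of culture, luminescent signal is measured for 15 sec after 15 min with substrate at room temperature.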
HCV inh confirm – HCV inhibition, cherry-pick confirmation; shares compounds with HCV inh; HCVcc-Cre infectious virus cell assay, luciferase, inhibition; Potency, µM (highest dose often 41.8 µM), without a hit: at the highest dose activity, negative = inhibition, hits mostly inhibitors; 640 compounds, 78% hits; note: potency is the fitted concentration of half-maximal effect; nearly all actives have a fitted effect of over 80% in size
HCV cytotox – toxic to HCV host cells, flagging false HCV inhibitors; shares compounds with HCV inh; HCV host cell line cytotoxicity counterscreen; Potency, µM (series often up to 41.8 µM), without a hit: at the top dose activity change, negative = cytotoxicity, usual class: inhibitors; 640 compounds, 22% hits;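 note: potency is the fitted concentration of half-maximal effect; 44 h compound exposure; % is set by controls: 0 for no effect and ±100 for the full control effect; nearly all actives have a fitted effect of over 55% in size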
Starred values were filed as active, the others as inactive; [ ] = dose if it differs, or a comment. Most compounds without a hit are left out; they make up all but 7.9% or so of the library. Unless noted, calls come from the whole dose curve; as a rule, active = well fitted curve in the direction sought with a large enough effect; inconclusive = small, poorly fitted or top-dose-only effect, or another doubt; inactive = no such curve, though single readings can be large; an effect the other way counts as inactive or inconclusive.

O=S(=O)(c1ccccc1)N1CCN=C1SCc1ccc(Cl)cc1 was read as FMDV inh 1%, HCMV antiviral -32 and HCV inh 1%.
Screening N#Cc1cc2c(=O)n3ccccc3nc2n(-c2nnc(SCc3ccc(F)cc3)s2)c1=O returned LASV entry inh inconclusive, FMDV inh -13%, HCMV antiviral 1 and MARV entry inh inconclusive.
CCCc1nnc(SCC(=O)N2CCCC2)n1CC1CCCO1 (stereo unspecified) was read as LASV entry inh 0%, FMDV inh -5%, HCMV antiviral -8, MARV entry inh 12% and HCV inh 5%.
Screening CC(=O)OC[C@H]1O[C@H](C/C=N/OC[C@@H](C)[C@H](OCc2ccccc2)C(C)C)C=C[C@@H]1OC(C)=O returned MARV entry inh -10%[14.2 µM].
Screening COc1ccc(NC(=O)c2cc(-c3cc(C)cc(C)c3O)n[nH]2)cc1Cl returned LASV entry inh 0%, FMDV inh inconclusive, HCMV antiviral -40, MARV entry inh inconclusive, HCV inh 8.9µM*, HCV inh confirm 14µM* and HCV cytotox inconclusive.
C=C(C(=O)O)C(CCCCCC)C(=O)O (stereo unspecified) was read as FMDV inh -14%, HCMV antiviral -8, HCV inh 0.63µM*, HCV inh confirm -16% and HCV cytotox -11%.
`CC1=C(Br)C2=C(CC1)NC(=O)/C2=N\N1C(=O)C2CCCCC2C1=O` (stereo unspecified) gave MARV entry inh -18%.
For O=S1(=O)c2ccc(Br)cc2N2CCC[C@@H]2CN1Cc1ccc(Cl)cc1 the results were LASV entry inh inconclusive, FMDV inh inconclusive, HCMV antiviral -10, HCV inh 8.9µM*, HCV inh confirm inconclusive and HCV cytotox 24%.
For CCn1c(Cl)c(C=O)s/c1=N\S(=O)(=O)c1ccccc1 the results were FMDV inh inconclusive, HCMV antiviral inconclusive, HCV inh 3.2µM*, HCV inh confirm 20µM* and HCV cytotox 11µM*.
`COc1ccc(C)cc1NC(=O)C1CCN(S(=O)(=O)c2cc(Br)cc3c2N(C(C)=O)CC3)CC1` gave LASV entry inh inconclusive, FMDV inh -9%, HCMV antiviral 11 and MARV entry inh 16%[46.1 µM].
For Fc1ccc(C(c2nnnn2Cc2cccs2)N2CCN(C3CCCC3)CC2)cc1 (stereo unspecified) the results were LASV entry inh inconclusive, FMDV inh inconclusive, HCMV antiviral -9, MARV entry inh inconclusive, HCV inh inconclusive, HCV inh confirm -12% and HCV cytotox -17%.
`c1ccc(-c2nnc(N3CCCC3)nc2-c2ccccc2)cc1` gave FMDV inh inconclusive, HCMV antiviral 0 and HCV inh inconclusive.
CC1(C)CC(=O)c2c(O)cc(OCC(=O)Nc3ccc(CCO)cc3)cc2O1 was read as FMDV inh 0%, HCMV antiviral -25, HCV inh 5µM*, HCV inh confirm 14µM* and HCV cytotox 15%.
COc1ccc(S(=O)(=O)N2CCC(N3CCN(Cc4ccc(F)cc4)C(=O)C3=O)CC2)cc1 was read as LASV entry inh -1%[46.1 µM], FMDV inh -29% and HCMV antiviral -9.
For Cc1c(NC(=O)c2cc3c(s2)-c2ccccc2OC3)cccc1[N+](=O)[O-] the results were LASV entry inh inconclusive, FMDV inh 28µM*, HCMV antiviral inconclusive, MARV entry inh inconclusive, HCV inh inconclusive, HCV inh confirm 6.3µM* and HCV cytotox -4%.
`COc1cc(/C=C2\SC(=S)N(CCC(=O)NCCc3ccccc3)C2=O)cc(OC)c1OC` gave LASV entry inh -9%, FMDV inh -2%, HCMV antiviral 7, MARV entry inh 6%[46.1 µM] and HCV inh -6%.
